From PubChem
TrxR1 substrate: rat thioredoxin reductase 1 substrate activity. 390,000 compounds, 0.01% hits. purified TrxR1 substrate turnover, NADPH consumption readout. Potency, µM (highest dose often 114 µM), inactives show at the top dose activity change, negative = substrate turnover. O89049; also: nearly all actives have a fitted effect of over 50% in size
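Rat TrxR1, dispensed at 90 nM, was prereduced with 400 uM NADPH (final) for 5 min at ~22 deg C, then incubated with compound 15 min before 400 uM selenite. A first-read NADPH fluorescence drop versus no-compound background flagged substrates.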
rTrxR1 inhibitor: inhibitors of rat thioredoxin reductase 1; AID 588453; 390,000 compounds, 1% hits; Potency, µM (titrated, usually from 114 µM), for the others: top-dose activity change, negative = inhibition, most hits filed as inhibitors; recombinant rTrxR1, NADPH fluorescence consumption, selenite substrate; also: nearly all actives have a fitted effect of over 65% in size
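Rat TrxR1 (90 nM in the dispensed reagent) was pre-reduced with 400 uM NADPH for 5 min at room temperature, then incubated with compound for 15 min. After 400 uM selenite was added, NADPH fluorescence (Ex 340/Em 450 nm) was followed for 8 min.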
IDH1 R132H inh: inhibitors of human mutant IDH1 R132H; IDH1-R132H enzyme, NADPH consumption, diaphorase/resazurin fluorescence; 390,000 compounds, 0.093% hits; O75874; Potency, µM (series often up to 76.6 µM), without a hit: at the top dose activity change, negative = inhibition, usual class: inhibitors; also: nearly all actives have a fitted effect of over 65% in size
Target sequence (O75874 whole entry R132H, stated change not applied): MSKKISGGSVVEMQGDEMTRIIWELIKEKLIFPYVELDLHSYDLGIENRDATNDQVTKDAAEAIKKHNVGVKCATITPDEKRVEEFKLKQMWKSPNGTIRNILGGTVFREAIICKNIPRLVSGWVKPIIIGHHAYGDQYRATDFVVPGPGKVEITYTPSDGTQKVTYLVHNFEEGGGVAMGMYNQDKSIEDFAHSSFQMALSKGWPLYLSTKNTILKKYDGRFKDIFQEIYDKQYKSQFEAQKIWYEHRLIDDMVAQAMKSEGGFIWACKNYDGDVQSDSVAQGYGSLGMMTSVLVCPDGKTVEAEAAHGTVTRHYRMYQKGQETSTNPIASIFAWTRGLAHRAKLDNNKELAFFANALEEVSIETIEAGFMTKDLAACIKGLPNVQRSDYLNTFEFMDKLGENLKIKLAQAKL
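IDH1-R132H (0.5 ug/mL dispensed) in pH 7.5 Tris buffer was preincubated 30 min with compound, then given a substrate mix of 0.016 mM NADPH and 2 mM alpha-KG for 80 min at room temperature; remaining NADPH was read by diaphorase/resazurin fluorescence.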
Sfp inh: blocks B. subtilis Sfp PPTase activity | 310,000 compounds, 3.5% hits | Q9F4F7 | Biochemical Sfp PPTase activity, qHTS | Potency, µM, inactives show largest response in the series, negative = inhibition, usual class: inhibitors | AID 1490;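 also: the enzyme is Sfp with the accession as filed and its product quenches rhodamine fluorescence; 0% = enzyme reaction without inhibitor and -100% = no enzyme wells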
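After 15 min at room temperature with compound, 15 nM Sfp received 5 uM rhodamine-CoA plus 12.5 uM BHQ-2-ybbR (50 mM Hepes pH 7.6, 10 mM MgCl2). Rate came from the fluorescence difference over 30 min, ex 525/em 598 nm.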
PLK1 PBD block: inhibitors of human PLK1 polo-box domain binding; 360,000 compounds, 2.8% hits; P53350; AID 720504; Potency, µM, without a hit: max response, negative = inhibition, actives largely listed as inhibitors; Plk1 PBD binding of FITC phosphopeptide, fluorescence polarization; also: series mostly up to about 57 µM; nearly all actives have a fitted effect of over 65% in size
VDR inhibitor: inhibitors of human vitamin D receptor | Potency, µM, without a hit: max response, negative = inhibition, most hits filed as inhibitors | 400,000 compounds, 0.93% hits | AID 504847 | P11473 | VDR-SRC2-3 peptide fluorescence polarization, 2 h
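Two reagent solutions held at 4 deg C in the dark were dispensed, compounds pinned at 23 nl, and the mixture incubated 2 h at room temperature. Read-out: fluorescence polarization of VDR–SRC2-3 peptide binding.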
* = called active by the depositor; ? = inconclusive; · = no result shown; ! = a repeat was not active; [ ] = dose if it differs, or a comment. Shown are actives, neighbours in structure and some others; about 5.2% of the full set was active somewhere. Calls follow the shape of the dose curve; as a rule, active = well fitted curve in the direction sought with a large enough effect; inconclusive = small, poorly fitted or top-dose-only effect, or another doubt; inactive = no such curve, though single readings can be large; an effect the other way counts as inactive or inconclusive. Unless noted, % is scaled to controls: 0 for no effect and ±100 for the full control effect; potency is read from the fitted curve at half-maximal effect.

SMILES | TrxR1 substrate | rTrxR1 inhibitor | IDH1 R132H inh | Sfp inh | PLK1 PBD block | VDR inhibitor
CC1=[N+](C)c2ccc3ccccc3c2C1(C)C | 6% | ? | 13% | ? | -29% | 45µM*
C/C(CC1CC(C)OC1=O)=N\NC(N)=S (configuration not stated) | 2% | 2% | 1% | 25µM* | -3% | 10%
Cc1ccc(-c2csc3ncnc(SCc4ccc(C(=O)O)cc4)c23)cc1 | 8%[57.1 µM] | -13%[57.1 µM] | -2% | 50µM* | -72% | -11%
COc1ccc(NC(=O)CC2NCCNC2=O)c(OC)c1 (configuration not stated) | 13%[11.4 µM] | 5% | -9% | · | · | -2%
CCCCC(=O)NNC(=S)NC(=O)c1cccc([N+](=O)[O-])c1 | -7% | ? | 0% | -81% | ? | ?
COc1ccc(CCN2CCC[C@H](CN3CCc4cc(OC)c(OC)cc4CC3=O)C2)cc1OC | · | · | · | -13% | · | 1%
Cc1ccc(C2C=C(c3ccc(Cl)cc3)Nc3nc(NC(=O)c4ccco4)nn32)cc1 (configuration not stated) | 9% | 40µM* | 12% | · | · | -28%
COC(=O)c1cc(OC)c(OC)cc1NC(=S)NC(=O)c1ccco1 | -2% | 14µM* | 0% | -25% | -22% | -4%
Cc1ccc(S(=O)(=O)NCC(=O)OCN2C(=O)c3ccccc3C2=O)cc1 | -10% | 12%[57.1 µM] | 0% | 18% | 5.3µM* | -24%
CN(Cc1ccco1)c1ncncc1-c1cccc(C#N)c1 | · | · | · | -12% | · | ?
COC(=O)Cc1c(C)c2cc3c(c(C)c2oc1=O)OCN(CCc1ccc(OC)cc1)C3 | 351% | 79µM* | -5% | · | · | 11%
COc1ccc(C(=O)Cn2c(Cl)nc3c2c(=O)n(C)c(=O)n3C)cc1 | 8%[57.1 µM] | 26%[57.1 µM] | -8% | 13µM* | -12% | 5%
CCOc1cccc2cc(-c3nc4ccc(C(=O)O)cc4[nH]3)c(=O)oc12 | 5%[57.1 µM] | -2%[57.1 µM] | · | · | · | 14%
O=C(NCc1cccc(Cl)c1)C1CCCN(c2ncnc3onc(-c4ccc(F)cc4)c23)C1 (configuration not stated) | -7% | 13% | 7% | · | · | 8%
COc1ccc(OC)c(-c2csc(NC(=O)Cc3ccc(F)cc3)n2)c1 | -4% | 2% | -26% | 21% | -7% | 2%
CN(C)c1ccc(-c2cc(-n3ccnc3)ncn2)cc1 | · | · | · | 50µM* | · | 50µM*
CC[C@]12c3[nH]c4cc(-c5ccco5)ccc4c3CCN1C(=O)[C@@H](CC(=O)NCCCOC)C[C@@H]2C(=O)N1CCN(C(=O)c2ccco2)CC1 | 15% | ? | -6% | · | 21µM* | ?
C[C@@H]1CN([C@@H](C)CO)C(=O)CCCn2nncc2CO[C@H]1CN(C)S(=O)(=O)c1ccc(Oc2ccccc2)nc1 | · | · | -4% | · | -16% | ·
CNc1ccnc(-c2c(C)noc2C)n1 | · | · | · | 12% | · | 8%
Cc1ccc(C)c(NC(=S)N2CCN(c3cccc(C(F)(F)F)c3)CC2)c1 | -2% | 10% | 2% | 22% | -6% | 8%
O=C(CSc1oc(-c2ccco2)nc1S(=O)(=O)c1ccc(F)cc1)NCC1CCCO1 (configuration not stated) | 5% | 16µM* | -1% | -12% | -18% | -2%
CNc1cc(-c2cnn(CC(C)C)c2)ncn1 | · | · | · | · | -1% | ·
Cc1ccc(S(=O)(=O)N2[C@H](CC(=O)c3cccs3)OC[C@@H]2C(C)C)cc1 | · | · | · | · | -16% | ·
COCCN(Cc1ccc(C)cc1)C(=O)[C@H]1O[C@@H](n2ccc(=O)[nH]c2=O)[C@H](O)[C@@H]1O | · | · | · | · | -11% | ·
Cc1ccc2nc(-c3ccc(O)c(O)c3)cn2c1 | -2% | -12% | -1% | 56µM* | ? | 16%
CC(C(=O)Nc1ccc(C(=O)O)c(O)c1)N1C(=O)/C(=C\c2ccco2)SC1=S (configuration not stated) | -1% | 26% | 0% | 50µM* | 9.5µM* | -10%
COc1cc(/C=C2/C(=N)N3C(=NC2=O)SN=C3S(C)(=O)=O)ccc1OC(=O)c1ccco1 | -17% | ? | 6% | -15% | ? | ?
O=C(C1=C(O)C(=O)N(c2nc3ccc(Cl)cc3s2)C1c1ccco1)c1ccco1 (configuration not stated) | -8% | ? | 0% | · | 21µM* | ?
